Source: PubChem BioAssay AID686940 (The Scripps Research Institute Molecular Screening Center, 2013)
About 2,600 (0.7%) of roughly 370,000 compounds were called active. This is one part of a sample in which actives are shown more often than they occur. A number with no mark means an inactive call.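 How the source made its calls: active means inhibition above a per-plate cutoff, mean inhibition of test wells between control levels plus 3 SD (cut at about 38% in these data); inactive means the rest.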

Biological target: COUP transcription factor 2 (Homo sapiens) (UniProt P24468)
Experiment: COUP-TFII reporter suppression in human cells – cell-based, luciferase reporter, HEK293T, luminescence, primary screen (AID 686940);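 further: cells cotransfected with COUP-TFII expression vector driving the NGFI-A reporter; 0% = median of COUP-TF2 test wells and 100% = reporter-only cells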
Conditions: HEK293T NGFI-A luciferase reporter, at 8.6 µM, hits give high values

Chain of COUP transcription factor 2 (Homo sapiens) (P24468 whole entry, looked up): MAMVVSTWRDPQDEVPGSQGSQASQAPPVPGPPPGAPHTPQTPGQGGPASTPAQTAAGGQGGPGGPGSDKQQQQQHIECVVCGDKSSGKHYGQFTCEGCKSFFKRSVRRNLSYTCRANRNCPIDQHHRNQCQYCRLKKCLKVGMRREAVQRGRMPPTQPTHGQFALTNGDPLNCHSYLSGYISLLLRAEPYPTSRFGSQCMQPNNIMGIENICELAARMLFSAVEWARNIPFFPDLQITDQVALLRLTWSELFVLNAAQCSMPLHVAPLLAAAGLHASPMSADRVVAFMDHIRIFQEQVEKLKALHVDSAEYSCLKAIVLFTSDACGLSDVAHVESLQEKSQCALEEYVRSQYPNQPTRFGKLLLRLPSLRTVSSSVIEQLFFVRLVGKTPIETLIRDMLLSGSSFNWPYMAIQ

Row | Structure (SMILES) | inhibition
1 | Cc1nn(CC(=O)N2CCCCC2)c(=O)c2nn(-c3ccccc3)c(C)c12 | -1.99%
2 | C#CCCN([C@H](C(=O)OC)C(C)C)S(=O)(=O)c1ccc(F)cc1Br | 17.9%
3 | COc1ccc([C@H]2OC(=O)C[C@H]2C(=O)N2CCN(c3ccccc3F)CC2)cc1OC | -8.84%
4 | COc1cc(F)ccc1-c1cc(C(=O)NCC2CCCCC2)[nH]n1 | -27.9%
5 | Cc1c(C)c2cc3c4c(oc3c(C)c2oc1=O)CCCC4 | -4.7%
6 | O=C(c1c(F)cccc1F)N1CCN(S(=O)(=O)c2ccc3c(c2)OCCO3)CC1 | 38.1% (active)
7 | COc1ccc2c(C(C)c3ccc(N)cc3)cn(C)c2c1 (centres undefined) | -15.8%
8 | CCC(=O)OCCCN1C(=O)CCC12CCC(c1ccccc1)CC2 (centres undefined) | -6.04%
9 | COCCCNC(=O)C[C@H]1C[C@@]2(C(=O)OC)C(=C[C@H](C(C)(C)C)O[C@@H]2C)N(Cc2ccc(Cl)cc2Cl)C1=O | 6.74%
10 | O=C(Nc1nnc([C@H]2C[C@H](O)[C@@H](CO)O2)s1)c1cccc(Cl)c1 | 7.36%
11 | Cc1ccc(-n2c(SCC(=O)Nc3cccc4ccccc34)nnc2-c2ccco2)cc1 | 6.67%
12 | CCn1c(NCCc2ccc(OC)c(OC)c2)nc2c1c(=O)n(C)c(=O)n2C | -1.49%
13 | CCCCCCCCn1c2c(c(=N)c3c1CCC3)CCCC2 | 84.5% (active)
14 | CCOC(=O)[C@@]12CCC3=C1N(CCC3)C(=O)[C@H](CC(=O)N1CCN(C(=O)c3ccco3)CC1)C2 | 0.9%
15 | COC(=O)CC1CCc2cc(C)cc(C(CC(C)C)NC(=O)[C@H](CC(C)C)NC(=O)OCc3ccccc3)c2O1 (some centres undefined) | 5.51%
16 | COC(=O)[C@]12C[C@H](CC(=O)N3CCN(C(=O)C4CC4)CC3)C(=O)N(CCC3=CCCCC3)C1=C[C@H](C(C)C)O[C@@H]2C1CC1 | 5.77%
17 | COC(=O)C1CN(CC(C)C)CCS(=O)(=O)N1Cc1ccc(F)cc1 (centres undefined) | 6.54%
18 | O=C(c1cc(C(=O)N2CCN(c3ccc(F)cc3)CC2)cc([N+](=O)[O-])c1)N1CCN(c2ccc(F)cc2)CC1 | 58.1% (active)
19 | COC(=O)[C@]12C[C@H](CC(=O)NCCc3ccccc3OC)C(=O)N(Cc3ccco3)C1=C[C@H](C(C)C)O[C@@H]2C1CC1 | 3.03%
20 | CCCCn1c(SCc2ncc(-c3ccccc3)o2)nc2cc(S(N)(=O)=O)ccc21 | 47% (active)
21 | CCC(CO)Nc1cccc2c1S(=O)(=O)N(Cc1cn(Cc3ccccc3C(F)(F)F)nn1)Cc1ccccc1O2 (centres undefined) | -2%
22 | CCn1c(CNC(=O)c2cc(OC)c(OC)c(OC)c2)cc2cc(C)ccc21 | 41.5% (active)
23 | Cc1nc(CNS(=O)(=O)c2ccc(Oc3ccccc3)cc2)cs1 | 50.2% (active)
24 | COc1cccc(N(C)C(=O)[C@@H](C)[C@@H](O)c2ccc3ccccc3c2)c1 | -11.8%
25 | C=CCN1[C@@H](Cc2ccccc2)COc2cccc(N3CCSCC3)c2S1(=O)=O | 5.82%
26 | O=C(Nc1cc(Cl)cc(Cl)c1)OCCN1CCCC12CCC(c1ccccc1)CC2 (centres undefined) | 2%
27 | COc1ccc(C2CC=C(C(=O)O)C(c3ccccc3F)N2S(=O)(=O)c2ccc(C)cc2)cc1OC (centres undefined) | 13%

Row | Structure (SMILES) | inhibition
28 | CCOC(=O)c1ccc(NC(=O)Cn2cnc3cc(C)c(C)cc32)cc1 | 59.5% (active)
29 | Cc1ccccc1CN1CCCCC(NC(=O)Nc2ccccc2F)C1=O (centres undefined) | 17.2%
30 | COC(=O)[C@]1(C#N)CC(=O)N(CC2CCCCC2)[C@@H]1c1ccccc1 | -5.14%
31 | CN1CCN(Cc2nc3cc(NC(=O)COc4ccc([N+](=O)[O-])cc4)ccc3n2C)CC1 | 10.4%
32 | CCCC[C@H]1C2CC(OC(=O)NCc3ccccc3)C(C2)[C@H]2CCCCN21 (some centres undefined) | 2.27%
33 | C/C(CCc1ccccc1)=N\NC(=O)c1ccc(CN2CCOCC2)cc1 | -14.4%
34 | COc1cccc(CNc2ncc(-c3ccccc3)n2C)c1 | -0.1%
35 | CC(=O)Nc1cccc(NC(=O)c2ccc3c(c2)CCN3S(C)(=O)=O)c1 | -21%
36 | CCC(=O)Nc1ccc2c(c1)C(=O)N(C)[C@@H]1CC[C@@H](CC(=O)NCCc3ccccc3)O[C@H]1CO2 | 19%
37 | CN1OC[C@@H]2CN(S(=O)(=O)c3cccc(C(F)(F)F)c3)[C@H](c3ccc(-c4cc5ccccc5o4)cc3)C[C@@H]21 | 44.1% (active)
38 | c1ccc(-c2cnc(CN3CCN(c4ccccc4)CC3)o2)cc1 | -25.5%
39 | Cc1cc(NS(=O)(=O)c2ccc(NC(=O)CSc3nnc(-c4ccc(C(C)(C)C)cc4)n3Cc3ccco3)cc2)nc(C)n1 | 1.48%
40 | COC(=O)[C@@]12CCCCC3=C1N(CCC3)C(=O)[C@H]2CC(=O)NCc1cccc2ccccc12 | -8.73%
41 | Cc1ccc(S(=O)(=O)NCCC(=O)NC2CCN(Cc3ccccc3)CC2)cc1 | 9.92%
42 | N#Cc1ccc(OC[C@@H](O)CN2CCC(C(O)(c3ccccc3)c3ccccc3)CC2)c(F)c1 | -4.45%
43 | C=CCN1C(=O)[C@H](CC(=O)N2CCN(C(=O)OCC)CC2)[C@@]2(C(=O)OCC)CCCC=C12 | -10.2%
44 | CCN(CC)C(=O)CC[C@@H]1CC[C@]2(CCCN(S(=O)(=O)C3CCCCC3)C2)O1 | 10.7%
45 | O=C(Nc1ccc(Br)cn1)C1CCN(S(=O)(=O)c2cccs2)CC1 | 48.1% (active)
46 | CCOC(=O)C1(Cc2cccc(OC)c2)CCN(Cc2csc(C(C)=O)c2)CC1 | -6.31%
47 | Cc1ccc(Cn2cc(CN3[C@@H](C)COc4cc(Br)ccc4S3(=O)=O)nn2)cc1 | 7.53%
48 | COc1ccc(CN2CCOC2=O)cc1OC | 12.6%
49 | COc1ccc(C(=O)CSc2nnc(-c3cnccn3)n2-c2ccc(C)cc2)cc1 | 3.51%
50 | O=C(Nc1ccc(Br)cc1)OCCN1C(=O)CCC12CCC(c1ccccc1)CC2 (centres undefined) | -11.1%
51 | O=C(CCl)NC1CCCCN(Cc2cccc(C(F)(F)F)c2)C1=O (centres undefined) | 4.87%
52 | CC(C)(C)OC(=O)NCCc1ccccc1/C=C/S(=O)(=O)NCc1ccc(F)cc1 | 13.2%
53 | COc1ccc(-c2cc(-c3nnc(SCc4ccc([N+](=O)[O-])cc4)n3N)[nH]n2)cc1 | 11.7%
54 | Cc1ccc(-c2cn3cc(C)ccc3n2)cc1 | 73% (active)
